The values below come from paper PMC8384837, “Expanding the binding specificity for RNA recognition by a PUF domain”.

For the first test, the target named is PUM1 PUF domain R5-GRC (Homo sapiens, UniProt Q14671 828-1176, C1007G;Q1011C). Description: yeast three-hybrid, YBZ-1, SC-Leu-His + 0.5 mM 3-AT, 4 days. The settings on record: tags: N-Gal4 AD-HA kept; label: inside an RPR1-promoter hybrid RNA with tandem MS2 sites; ssRNA. In short, it runs like this: (§1)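 The interaction score is the log change in how often each variant appears, from input to selection. Frequencies came from PCR-amplified, Illumina-sequenced repeat regions of Pumilio-1 PUF domain libraries grown in strain YBZ-1 (LexA–MS2 coat fusion, HIS3 reporter) alongside matching RNA elements. Input plates were SC-Leu and selection plates were SC-Leu-His + 0.5 mM 3-AT, each for four days, and the log2 calculation used a pseudocount of 1 where a variant was absent.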
Turning to “GGCUAGAACUAGUGGAUCCCCCGGCGCCCGGCGGCUCGAGCCCGGGUAAGUGUUAAUAGUCUGCAUGCCGCCGGGCGCCAUGCCUGCAGGUCGACUCUAGAAAACAUG”, the binding signal was 4.6 log2 enrichment (interaction score).

For “GGCUAGAACUAGUGGAUCCCCCGGCGCCCGGCGGCUCGAGCCCGGGUAAGUGUAAAUAGUCUGCAUGCCGCCGGGCGCCAUGCCUGCAGGUCGACUCUAGAAAACAUG”, the binding signal was 4.07 log2 enrichment (interaction score). In the case of “GGCUAGAACUAGUGGAUCCCCCGGCGCCCGGCGGCUCGAGCCCGGGUAAGUGUCAAUAGUCUGCAUGCCGCCGGGCGCCAUGCCUGCAGGUCGACUCUAGAAAACAUG”, the binding signal is 0.62 log2 enrichment (interaction score).

Take “GGCUAGAACUAGUGGAUCCCCCGGCGCCCGGCGGCUCGAGCCCGGGUAAGUGUGAAUAGUCUGCAUGCCGCCGGGCGCCAUGCCUGCAGGUCGACUCUAGAAAACAUG”: the binding signal is 1.57 log2 enrichment (interaction score).

The target in a further test is PUM1 PUF domain R3-GPQ (Homo sapiens, UniProt Q14671 828-1176, C935G;R936P). The test is described as above. Particulars: tags: N-Gal4 AD-HA kept; label: inside an RPR1-promoter hybrid RNA with tandem MS2 sites; ssRNA. The method in brief: as §1
For the sequence “GGCUAGAACUAGUGGAUCCCCCGGCGCCCGGCGGCUCGAGCCCGGGUAAGUGUAAGUAGUCUGCAUGCCGCCGGGCGCCAUGCCUGCAGGUCGACUCUAGAAAACAUG”, the binding signal was 3.73 log2 enrichment (interaction score). With “GGCUAGAACUAGUGGAUCCCCCGGCGCCCGGCGGCUCGAGCCCGGGUAAGUGUAAAUAGUCUGCAUGCCGCCGGGCGCCAUGCCUGCAGGUCGACUCUAGAAAACAUG”, the binding signal was 4.19 log2 enrichment (interaction score). The same measure, in the same setting: under “GGCUAGAACUAGUGGAUCCCCCGGCGCCCGGCGGCUCGAGCCCGGGUAAGUGUAAUUAGUCUGCAUGCCGCCGGGCGCCAUGCCUGCAGGUCGACUCUAGAAAACAUG” stands 1.42 log2 enrichment (interaction score).

For a further test, the target named is PUM1 PUF domain R3-EFS (Homo sapiens, UniProt Q14671 828-1176, C935E;R936F;Q939S). The description is as above. The settings on record: tags: N-Gal4 AD-HA kept; label: inside an RPR1-promoter hybrid RNA with tandem MS2 sites; ssRNA. In short, it runs like this:
as §1
For “GGCUAGAACUAGUGGAUCCCCCGGCGCCCGGCGGCUCGAGCCCGGGUAAGUGUAAGUAGUCUGCAUGCCGCCGGGCGCCAUGCCUGCAGGUCGACUCUAGAAAACAUG”, the binding signal was 3.82 log2 enrichment (interaction score). The same measure, in the same setting: to “GGCUAGAACUAGUGGAUCCCCCGGCGCCCGGCGGCUCGAGCCCGGGUAAGUGUAAAUAGUCUGCAUGCCGCCGGGCGCCAUGCCUGCAGGUCGACUCUAGAAAACAUG” belongs 2.99 log2 enrichment (interaction score); to “GGCUAGAACUAGUGGAUCCCCCGGCGCCCGGCGGCUCGAGCCCGGGUAAGUGUAAUUAGUCUGCAUGCCGCCGGGCGCCAUGCCUGCAGGUCGACUCUAGAAAACAUG”, 4.44 log2 enrichment (interaction score).
